Experimental data: PubChem BioAssay (NCATS)
Values joined by “and” are separate entries in the source; they are usually repeats but may differ in a detail not shown here. Identical values can stand only once. Results filed as inconclusive are left out. Where a structure was tested more than once in an assay, its records may differ in their call. Active and inactive are the calls of the source. Calls come from the whole dose curve; as a rule, active = well fitted inhibition curve with a large enough effect; inconclusive = small, poorly fitted or top-dose-only effect; inactive = flat fitted curve, though single readings scatter.

Legend:
PC26 = experiment: qHTS profiling for inhibitors of Plasmodium falciparum proliferation (AID 504749); details: P. falciparum in erythrocytes, SYBR Green DNA, 72 h; series mostly up to 28.7 µM
How it was run: (§1)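 SYBR Green fluorescence of parasite DNA, read after lysis and overnight dark incubation, measured growth over 72 h in erythrocyte culture at 0.3% parasitemia and 2.5% hematocrit. Data normalised to DMSO and 0.29 uM artemisinin, with plate-drift correction.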

PC49 = experiment: as above; details: P. falciparum in erythrocytes, SYBR Green DNA, 72 h; series mostly up to 28.7 µM
How it was run: as §1

TAB113 = experiment: as above; details: P. falciparum in erythrocytes, SYBR Green DNA, 72 h; series mostly up to 28.7 µM
How it was run: as §1

W2 = experiment: as above; details: P. falciparum in erythrocytes, SYBR Green DNA, 72 h; series mostly up to 28.7 µM
How it was run: as §1

KB-3-1 = experiment: Cytotoxic Profiling of Annotated Libraries Using Quantitative High-Throughput Screening (AID 1296008); details: Five cell lines viability, CellTiter-Glo ATP luminescence, 48-72 h; max response: active compounds read low; for max response: % is set by controls: 0 for no effect and ±100 for the full control effect
How it was run: (§2)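 Cytotoxicity was measured as CellTiter-Glo ATP luminescence, read after 10 min at room temperature. Compound treatment of the cells lasted 48 or 72 hr at 37 degrees Celsius in a qHTS format.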

MCC-13 = experiment: qHTS assay to identify novel small-molecules to repurpose for Merkel cell carcinoma treatment (AID 1296009); details: MCC and control cell lines, CellTiter-Glo viability, 72 h; series mostly up to 46 µM
How it was run: (§3)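 Cell viability, measured as CellTiter-Glo luminescence, was normalized between DMSO and no-cell wells. The cells had been exposed to 8- or 11-point compound dilutions for 72 hr at 37 degree celsius.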

MCC-26 = experiment: as above; details: MCC and control cell lines, CellTiter-Glo viability, 72 h; series mostly up to 46 µM
How it was run: as §3

MKL-1 = experiment: as above; details: MCC and control cell lines, CellTiter-Glo viability, 72 h; series mostly up to 46 µM
How it was run: as §3

SC27B = experiment: qHTS profiling for inhibitors of Plasmodium falciparum proliferation (AID 504749); details: P. falciparum in erythrocytes, SYBR Green DNA, 72 h; series mostly up to 28.7 µM
How it was run: as §1

TAB109 = experiment: as above; details: P. falciparum in erythrocytes, SYBR Green DNA, 72 h; series mostly up to 28.7 µM
How it was run: as §1

TAB165 = experiment: as above; details: P. falciparum in erythrocytes, SYBR Green DNA, 72 h; series mostly up to 28.7 µM
How it was run: as §1

HEK293 = experiment: Cytotoxic Profiling of Annotated Libraries Using Quantitative High-Throughput Screening (AID 1296008); details: Five cell lines viability, CellTiter-Glo ATP luminescence, 48-72 h; max response: active compounds read low; for max response: % is set by controls: 0 for no effect and ±100 for the full control effect
How it was run: as §2

NIH3T3 [1] = experiment: as above; details: Five cell lines viability, CellTiter-Glo ATP luminescence, 48-72 h; max response: active compounds read low
How it was run: as §2

HaCat [2] = experiment: as above; details: Five cell lines viability, CellTiter-Glo ATP luminescence, 48-72 h; max response: active compounds read low
How it was run: as §2

MKL-2 = experiment: qHTS assay to identify novel small-molecules to repurpose for Merkel cell carcinoma treatment (AID 1296009); details: MCC and control cell lines, CellTiter-Glo viability, 72 h; series mostly up to 46 µM
How it was run: as §3

PC15 = experiment: qHTS profiling for inhibitors of Plasmodium falciparum proliferation (AID 504749); details: P. falciparum in erythrocytes, SYBR Green DNA, 72 h; series mostly up to 28.7 µM
How it was run: as §1

HACAT [3] = experiment: qHTS assay to identify novel small-molecules to repurpose for Merkel cell carcinoma treatment (AID 1296009); details: MCC and control cell lines, CellTiter-Glo viability, 72 h; series mostly up to 44.8 µM
How it was run: as §3

NIH3T3 [4] = experiment: as above; details: MCC and control cell lines, CellTiter-Glo viability, 72 h; at 44.8 µM (top of the series) unless noted
How it was run: as §3
Note: nearly all actives have a fitted effect of over 60% in size.
Potency is the fitted concentration of half-maximal effect.

CC(C)(C)NC(=O)[C@H]1CN(Cc2cccnc2)CCN1C[C@@H](O)C[C@@H](Cc1ccccc1)C(=O)N[C@H]1c2ccccc2C[C@H]1O
active: Potency (PC26) 8.49 µM | Potency (TAB113) 11.2 µM | Potency (W2) 6.01 µM
inactive: Potency (PC49) | max response (KB-3-1) -44.5% | Potency (MCC-13) | Potency (MCC-26) | Potency (MKL-1)

Nc1ccn([C@@H]2O[C@H](CO)[C@H](O)C2(F)F)c(=O)n1
active: Potency (PC26) 4.78 µM | Potency (PC49) 708 nM | Potency (SC27B) 3.98 µM | Potency (TAB109) 5.01 µM | Potency (TAB113) 3.98 µM | Potency (TAB165) 3.98 µM | Potency (W2) 0.19 µM

Cc1cc(Nc2cc(NC(=O)c3c(Cl)cccc3Cl)ccn2)nc(N)n1
active: Potency (HEK293) 0.935 µM | Potency (KB-3-1) 0.418 µM | Potency (NIH3T3 [1]) 3.72 µM | Potency (MCC-26) 26.4 µM

Cc1cc(Nc2cc(CN3CCOCC3)c3nc(C)c(Cc4ccc(Cl)cc4F)n3n2)n[nH]1
inactive: max response (HaCat [2]) -23.1%
active: Potency (HaCat [2]) 14.8 µM | Potency (KB-3-1) 4.18 µM and 5.17 µM | Potency (NIH3T3 [1]) 13.2 µM and 11.6 µM

O=c1[nH]nc(Sc2ncc([N+](=O)[O-])s2)n1-c1ccc2c(c1)OCCO2
active: Potency (HEK293) 9.35 µM | Potency (HaCat [2]) 18.7 µM | Potency (NIH3T3 [1]) 8.33 µM | Potency (MCC-13) 11.8 µM | Potency (MKL-1) 3.72 µM | Potency (MKL-2) 5.26 µM

CC(C)c1noc(N2CCC(COc3ccc(-c4ccc(S(C)(=O)=O)cc4)nc3)CC2)n1
active: Potency (HEK293) 7.43 µM and 8.2 µM
inactive: max response (HaCat [2]) -15.4% and 4.61% | max response (NIH3T3 [1]) -1.13% and 3.22% | Potency (MCC-13) | Potency (MCC-26) | Potency (MKL-1) | Potency (MKL-2)

CCCCOc1c(C(=O)c2c(F)cc(C)cc2F)cnc2n[nH]cc12
active: Potency (HEK293) 14.8 µM and 2.59 µM | Potency (NIH3T3 [1]) 16.6 µM
inactive: outcome (KB-3-1) | Potency (MCC-13) | Potency (MCC-26) | Potency (MKL-1) | Potency (MKL-2)

O=C(O)c1ccc2cc(-c3ccc(O)c(C45CC6CC(CC(C6)C4)C5)c3)ccc2c1
active: Potency (HEK293) 1.87 µM | Potency (NIH3T3 [1]) 1.66 µM | Potency (MCC-13) 2.64 µM | Potency (MCC-26) 2.96 µM | Potency (MKL-1) 2.35 µM
inactive: max response (KB-3-1) 7.83%

Nc1ccn([C@@H]2CS[C@H](CO)O2)c(=O)n1
inactive: Potency (PC15) | Potency (PC26) | Potency (PC49) | Potency (SC27B) | Potency (TAB109) | Potency (TAB113) | Potency (TAB165) | Potency (W2)

Nc1ccc(S(=O)(=O)Nc2ncccn2)cc1
inactive: Potency (PC15) | Potency (PC26) | Potency (PC49) | Potency (SC27B) | Potency (TAB109) | Potency (TAB113) | Potency (TAB165) | Potency (W2) | Potency (HACAT [3]) | Potency (MCC-13) | Potency (MCC-26) | Potency (MKL-1) | Potency (MKL-2) | outcome (NIH3T3 [4])

CCCCN1CCC(CNC(=O)c2c3n(c4ccccc24)CCCO3)CC1
inactive: Potency (MCC-13) | Potency (MCC-26)

O=C(Nc1nc2cccc(-c3ccc(CN4CCS(=O)(=O)CC4)cc3)n2n1)C1CC1
inactive: max response (NIH3T3 [1]) -23.2% | Potency (MCC-13)
active: Potency (HEK293) 10.5 µM and 10.3 µM | Potency (KB-3-1) 8.33 µM

Cc1cnc(-c2cnc(NCCNc3ccc(C#N)cn3)nc2-c2ccc(Cl)cc2Cl)[nH]1
inactive: max response (HEK293) -23.2% and -27.2% | outcome (HaCat [2]) | max response (KB-3-1) -14.7% and -1.89% | outcome (NIH3T3 [1]) | Potency (HACAT [3]) | Potency (MCC-26) | Potency (MKL-1) | Potency (MKL-2) | outcome (NIH3T3 [4])

Cc1c(NC(=O)OC[C@@H]2COCCN2)cn2ncnc(Nc3ccc4c(cnn4Cc4cccc(F)c4)c3)c12
inactive: max response (KB-3-1) -29.5% | max response (NIH3T3 [1]) 3.43% | Potency (MCC-13) | Potency (MCC-26) | Potency (MKL-1)
active: Potency (HEK293) 14.8 µM and 23.1 µM | Potency (HaCat [2]) 4.69 µM and 2.91 µM | Potency (NIH3T3 [1]) 20.9 µM

C[C@@H]1COC(Nc2ccc3ncnc(Nc4ccc(OCc5nccs5)c(Cl)c4)c3c2)=N1
active: Potency (HEK293) 8.33 µM and 16.4 µM | Potency (HaCat [2]) 1.66 µM and 1.3 µM
inactive: max response (KB-3-1) -27.7% | max response (NIH3T3 [1]) -19.2% | outcome (NIH3T3 [1]) | Potency (MCC-13) | Potency (MCC-26) | outcome (NIH3T3 [4])

CN1CCN(c2ccc3nc(-c4c(N)c5c(F)cccc5[nH]c4=O)[nH]c3c2)CC1
active: Potency (HEK293) 1.66 µM | Potency (KB-3-1) 16.6 µM | Potency (NIH3T3 [1]) 1.32 µM | Potency (MKL-1) 8.33 µM
